# A number with no mark means an inactive call. Inconclusive results are not listed. A call without a number means that no potency is given here. Activity calls are given as the source filed them. Unless noted, calls come from the whole dose curve; as a rule, active = well fitted curve in the direction sought with a large enough effect in the repeat runs; inconclusive = weak or mixed curves; inactive = no such curve, though single readings can be large; an effect the other way counts as inactive or inconclusive.
# What was measured:
# [1] = qHTS assay for small molecule agonists of the p53 signaling pathway (AID 651631; calls by dose curve; note: nearly all actives have a fitted effect of over 15% in size)
# Summary of the method: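 Agonist mode screen using a stably integrated beta-lactamase gene under p53 response elements in HCT-116 cells. Compound exposure lasts 16 h at 37 °C; fluorescence intensity is measured following 2 h FRET substrate loading.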
# [2] = qHTS assay for small molecules that induce genotoxicity in human embryonic kidney cells expressing luciferase-tagged ATAD5 (AID 651632); note: nearly all actives have a fitted effect of over 15% in size
# Summary of the method: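 Test compounds were delivered by pin tool onto HEK293T reporter cells (2,000/well) expressing ATAD5 fused to luciferase. After 16 hr at 37C, 5% CO2, Amplite was added for 30 min at room temperature and luminescence was measured.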
# [3] = qHTS assay for small molecule disruptors of the mitochondrial membrane potential - cell viability (AID 720634; calls by dose curve;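 note: human HepG2 liver cancer cells; nearly all actives have a fitted effect of over 20% in size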)
# Summary of the method: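 Same-well counter-screen: following the MMP dye addition, CellTiter-Glo was added to 1 hr compound-treated HepG2 cells and luminescence read after 30 min at room temperature.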
# [4] = qHTS assay to test for compound auto fluorescence at 590 nm (red) in HepG2 cells (AID 720674)
# Summary of the method: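 Red autofluorescence (Ex/Em 540/590 nm, Rose Bengal sodium equivalents) was measured in HepG2 cells, 2,000 per well in MEM plus 10% FBS, plated overnight at 37 C. Readings were taken 1 hr after adding 23 nL compound or DMSO, at 37 C and 5% CO2.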
# [5] = qHTS assay to test for compound auto fluorescence at 535 nm (green) in HepG2 cells (AID 720675)
# [6] = qHTS assay to test for compound auto fluorescence at 460 nm (blue) in HEK293 cells (AID 720678)
# Summary of the method: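 HEK293, 2,000 cells/well, 10% dialyzed FBS; attach 4-5 hr 37C; pin compound or DMSO; o/n 37C/5% CO2; fluorescence 405/460 nm; triamterene-equivalent units.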
# [7] = qHTS assay to test for compound auto fluorescence at 590 nm (red) in HEK293 cells (AID 720679)
# Summary of the method: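 Intensity at 540nm excitation and 590nm emission is reported as Rose Bengal sodium-equivalent autofluorescence. Measurements followed overnight exposure (37C, 5% CO2) of HEK293 cells, 2,000 per well, to 23 nL compound.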
# [8] = qHTS assay to test for compound auto fluorescence at 535 nm (green) in HEK293 cells (AID 720680)
# [9] = qHTS assay to test for compound auto fluorescence at 460 nm (blue) in HEK293 cell free culture (AID 720681)
# Summary of the method: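 Blue fluorescence (Ex 405/Em 460 nm, triamterene-equivalent) was read immediately after pin transfer of compound or DMSO into medium (DMEM, 10% FBS) without cells.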
# [10] = qHTS assay to test for compound auto fluorescence at 535 nm (green) in HEK293 cell free culture (AID 720682)
# Summary of the method: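 No cells present: wells hold DMEM supplemented with 10% FBS, into which compound or vehicle is pinned. Green emission is then recorded (485 nm excitation, 535 nm emission) and scaled to fluorescein.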
# [11] = qHTS assay to test for compound auto fluorescence at 590 nm (red) in HepG2 cell free culture (AID 720684)
# Summary of the method: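 Cell-free; medium MEM + 10% FBS; compound or DMSO added by pintool; read Ex 540/Em 590 nm; Rose Bengal sodium as red reference fluorophore.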
# [12] = qHTS assay to test for compound auto fluorescence at 460 nm (blue) in HepG2 cell free culture (AID 720685)
# Summary of the method: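 Cell-free plates of MEM plus 10% FBS received 23 nL compound or DMSO vehicle; blue-channel (405/460 nm) intensity scored against triamterene as reference fluorophore.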
# [13] = qHTS assay to test for compound auto fluorescence at 535 nm (green) in HepG2 cell free culture (AID 720686)
# [14] = qHTS assay to test for compound auto fluorescence at 460 nm (blue) in HepG2 cells (AID 720687)
# Summary of the method: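 Blue-channel autofluorescence (Ex/Em 405/460 nm, triamterene-equivalent) was measured after 1 hr compound exposure at 37 C, 5% CO2. Cells were HepG2, plated overnight at 37 C in MEM plus 10% FBS.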
# [15] = qHTS assay for small molecule agonists of the p53 signaling pathway - cell viability (AID 651633; calls by dose curve; note: nearly all actives have a fitted effect of over 30% in size; note: potency is the fitted concentration of half-maximal effect)
# Summary of the method: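 Viability counter-read: CellTiter-Glo luminescence (30 min, room temperature) in the same p53RE-bla plates. These plates had been exposed to compounds for 16 h at 37 C.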
# [16] = qHTS assay for small molecules that induce genotoxicity in human embryonic kidney cells expressing luciferase-tagged ATAD5 - cell viability (AID 651634; calls by dose curve; note: nearly all actives have a fitted effect of over 25% in size)
# Summary of the method: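 Quantitative high-throughput format. HEK293T cells expressing ATAD5 fused to luciferase were plated at 2,000 cells/well and treated 15.5 hr with compound versus DMSO. Viability was determined by fluorescent live-cell protease substrate, 30 min at 37C.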
# [17] = qHTS assay for small molecule disruptors of the mitochondrial membrane potential (AID 720635)
# Summary of the method: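 Mitochondrial membrane potential tracked with Mito-MPS dye, red aggregates (ex 540/em 590 nm) against green monomers (ex 490/em 535 nm). Compound treatment 1 hr at 37C, dye 30 min in HepG2.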
# [18] = qHTS assay to test for compound auto fluorescence at 590 nm (red) in HEK293 cell free culture (AID 720683)
# Summary of the method: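 Red-channel autofluorescence of compounds in culture medium (DMEM, 10% FBS), no cells, measured at 540/590 nm. Rose Bengal sodium is the reference fluorophore for equivalence.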
# [19] = biological target: Glucocorticoid receptor (Homo sapiens) (UniProt P04150); experiment: qHTS assay to identify small molecule agonists of the glucocorticoid receptor (GR) signaling pathway (AID 720691; active = well fitted activation curve with a large enough effect in the signal ratio in the repeat runs, not every such curve was filed as active; the % refers to the signal ratio); conditions: GR-bla HeLa, beta-lactamase reporter ratio, 18 h; activation: at 62.4 µM (top of the series) unless noted
# Summary of the method: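 A HeLa cervical cancer line expressing GR and a glucocorticoid response element-driven beta-lactamase gene is treated with compounds for 18 h; LiveBLAzer B/G FRET substrate is then applied and fluorescence read.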
# [20] = biological target: Glucocorticoid receptor (Homo sapiens) (UniProt P04150); experiment: qHTS assay to identify small molecule antagonists of the glucocorticoid receptor (GR) signaling pathway (AID 720692; active = well fitted inhibition curve with a large enough effect in the signal ratio in the repeat runs, not every such curve was filed as active; the % refers to the signal ratio)
# Summary of the method: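 GRE-bla HeLa line, dex-stimulated (5 nM final). Compound exposure 18 h, 37 C. Beta-lactamase FRET read after 2 h RT substrate.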
# Chain of Glucocorticoid receptor (Homo sapiens) (P04150 whole entry, looked up): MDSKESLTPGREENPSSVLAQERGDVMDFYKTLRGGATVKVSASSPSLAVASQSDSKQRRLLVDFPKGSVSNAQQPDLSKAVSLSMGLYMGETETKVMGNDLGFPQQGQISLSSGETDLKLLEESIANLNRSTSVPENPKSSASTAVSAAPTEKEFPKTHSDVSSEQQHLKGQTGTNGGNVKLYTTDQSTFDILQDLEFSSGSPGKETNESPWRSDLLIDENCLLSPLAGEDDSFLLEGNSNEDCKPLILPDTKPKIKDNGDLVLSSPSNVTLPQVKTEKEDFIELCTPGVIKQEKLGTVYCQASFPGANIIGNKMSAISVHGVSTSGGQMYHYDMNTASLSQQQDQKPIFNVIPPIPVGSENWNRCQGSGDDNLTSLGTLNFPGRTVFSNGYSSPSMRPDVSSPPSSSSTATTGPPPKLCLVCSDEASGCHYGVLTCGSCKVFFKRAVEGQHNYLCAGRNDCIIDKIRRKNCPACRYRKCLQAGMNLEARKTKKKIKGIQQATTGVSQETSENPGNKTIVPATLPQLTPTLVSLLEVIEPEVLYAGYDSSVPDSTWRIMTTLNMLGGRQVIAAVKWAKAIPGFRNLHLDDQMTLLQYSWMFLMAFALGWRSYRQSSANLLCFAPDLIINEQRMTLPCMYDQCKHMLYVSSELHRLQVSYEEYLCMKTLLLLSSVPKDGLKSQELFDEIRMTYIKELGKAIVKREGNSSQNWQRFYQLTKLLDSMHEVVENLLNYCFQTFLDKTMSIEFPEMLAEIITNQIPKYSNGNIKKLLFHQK
compound,measurement,setting,value
Nc1c(CC(=O)O)cccc1C(=O)c1ccc(Br)cc1,Potency,[1],inactive
same,Potency,[2],inactive
same,Potency,[3],inactive
same,Potency,[4],inactive
same,Potency,[5],inactive
same,outcome,[6],inactive
same,Potency,[7],inactive
same,outcome,[8],inactive
same,outcome,[9],inactive
same,outcome,[10],inactive
same,Potency,[11],inactive
same,outcome,[12],inactive
same,Potency,[13],inactive
same,outcome,[14],inactive
CCCCO,Potency,[1],inactive
same,Potency,[15],inactive
same,Potency,[16],inactive
same,Potency,[3],inactive
same,Potency,[17],inactive
same,Potency,[4],inactive
same,Potency,[5],inactive
same,outcome,[6],inactive
same,Potency,[7],inactive
same,outcome,[9],inactive
same,outcome,[10],inactive
same,Potency,[18],inactive
same,Potency,[11],inactive
same,outcome,[12],inactive
same,Potency,[13],inactive
same,outcome,[14],inactive
C[Si](C)(CCCN)O[Si](C)(C)CCCN,Potency,[2],inactive
same,Potency,[15],inactive
same,Potency,[16],inactive
same,Potency,[3],inactive
same,Potency,[4],inactive
same,Potency,[5],inactive
same,outcome,[6],inactive
same,Potency,[7],inactive
same,outcome,[8],inactive
same,outcome,[9],inactive
same,outcome,[10],inactive
same,Potency,[18],inactive
same,Potency,[11],inactive
same,outcome,[12],inactive
same,Potency,[13],inactive
same,outcome,[14],inactive
same,Potency,[19],inactive
same,Potency,[20],inactive
COCC(C)OC(C)=O (stereo unspecified),Potency,[2],inactive
same,Potency,[15],inactive
same,Potency,[16],inactive
same,Potency,[3],inactive
same,Potency,[17],inactive
same,Potency,[4],inactive
same,Potency,[5],inactive
same,outcome,[6],inactive
same,Potency,[7],inactive
same,outcome,[8],inactive
same,outcome,[9],inactive
same,outcome,[10],inactive
same,Potency,[18],inactive
same,Potency,[11],inactive
same,outcome,[12],inactive
same,Potency,[13],inactive
same,outcome,[14],inactive
same,Potency,[20],inactive
CC(=O)c1cccc([N+](=O)[O-])c1,Potency,[1],inactive
same,Potency,[15],inactive
same,Potency,[3],inactive
same,Potency,[17],inactive
same,Potency,[4],inactive
same,Potency,[5],inactive
same,outcome,[6],inactive
same,Potency,[7],inactive
same,outcome,[8],inactive
same,outcome,[9],inactive
same,outcome,[10],inactive
same,Potency,[18],inactive
same,Potency,[11],inactive
same,outcome,[12],inactive
same,outcome,[14],inactive
same,Potency,[20],inactive
CC(=O)[O][Al],Potency,[1],inactive
same,Potency,[15],inactive
same,Potency,[16],inactive
same,Potency,[3],inactive
same,Potency,[4],inactive
same,Potency,[5],inactive
same,outcome,[6],inactive
same,Potency,[7],inactive
same,outcome,[8],inactive
same,outcome,[9],inactive
same,outcome,[10],inactive
same,Potency,[18],inactive
same,Potency,[11],inactive
same,outcome,[12],inactive
same,Potency,[13],inactive
same,outcome,[14],inactive
C=C(C)C(=O)OCC,Potency,[2],inactive
same,Potency,[15],inactive
same,Potency,[16],inactive
same,Potency,[3],inactive
same,Potency,[17],inactive
same,Potency,[5],inactive
same,outcome,[6],inactive
same,Potency,[7],inactive
same,outcome,[9],inactive
same,outcome,[10],inactive
same,Potency,[18],inactive
same,Potency,[11],inactive
same,outcome,[12],inactive
same,Potency,[13],inactive
same,outcome,[14],inactive
same,Potency,[19],inactive
same,Potency,[20],inactive
CCN(CC)CCOC(=O)C(Cc1cccc2ccccc12)CC1CCCO1 (stereo unspecified),Potency,[2],inactive
same,Potency,[15],inactive
same,Potency,[16],inactive
same,Potency,[3],inactive
same,"fluorescence, relative to Rose Bengal",[4],-0.202% [at 18.6 µM]
same,"fluorescence, % of fluorescein control",[5],0.0388% [at 18.6 µM]
same,"fluorescence, % of triamterene",[6],0.0425% [at 18.6 µM]
same,"fluorescence, % of fluorescent control",[7],0.195% [at 18.6 µM]
same,"fluorescence, % of fluorescein",[8],0.0124% [at 18.6 µM]
same,"fluorescence, % of fluorescent control",[9],0.0375% [at 18.6 µM]
same,activity change,[10],-0.0273% [at 18.6 µM]
same,"fluorescence, % of fluorescent control",[18],0.0006% [at 18.6 µM]
same,"fluorescence, % of Rose Bengal",[11],0.633% [at 18.6 µM]
same,"fluorescence, % of fluorescent control",[12],-0.0194% [at 18.6 µM]
same,"fluorescence, % of fluorescein control",[13],0.0151% [at 18.6 µM]
same,"fluorescence, % of fluorescent control",[14],-0.147% [at 18.6 µM]
CC(C)(C)OCC1CO1 (stereo unspecified),Potency,[2],inactive
same,Potency,[15],inactive
same,Potency,[16],inactive
same,Potency,[3],inactive
same,Potency,[17],inactive
same,Potency,[4],inactive
same,Potency,[5],inactive
same,outcome,[6],inactive
same,Potency,[7],inactive
same,outcome,[8],inactive
same,outcome,[9],inactive
same,outcome,[10],inactive
same,Potency,[18],inactive
same,Potency,[11],inactive
same,outcome,[12],inactive
same,Potency,[13],inactive
same,outcome,[14],inactive
CN(Cc1ccc(C(C)(C)C)cc1)Cc1cccc2ccccc12,Potency,[2],inactive
same,Potency,[15],23.7 µM (active)
same,Potency,[16],inactive
same,Potency,[3],inactive
same,Potency,[17],inactive
same,Potency,[4],inactive
same,Potency,[5],inactive
same,outcome,[6],inactive
same,Potency,[7],inactive
same,outcome,[9],inactive
same,outcome,[10],inactive
same,Potency,[18],inactive
same,Potency,[11],inactive
same,outcome,[12],inactive
same,Potency,[13],inactive
same,outcome,[14],inactive
same,Potency,[19],inactive
same,Potency,[20],inactive
C[N+]1(C)CCC(OC(=O)C(O)(c2ccccc2)C2CCCC2)C1 (stereo unspecified),Potency,[2],inactive
same,Potency,[15],inactive
same,Potency,[16],inactive
same,Potency,[3],inactive
same,Potency,[17],inactive
same,Potency,[4],inactive
same,Potency,[5],inactive
same,outcome,[6],inactive
same,Potency,[7],inactive
same,outcome,[8],inactive
same,outcome,[9],inactive
same,outcome,[10],inactive
same,Potency,[11],inactive
same,outcome,[12],inactive
same,Potency,[13],inactive
same,outcome,[14],inactive
same,Potency,[19],inactive
O=C1C(O)=C(O)C(=O)C(O)=C1O,Potency,[2],inactive
same,Potency,[15],inactive
same,Potency,[16],inactive
same,Potency,[3],inactive
same,Potency,[17],inactive
same,Potency,[4],inactive
same,Potency,[5],inactive
same,outcome,[6],inactive
same,Potency,[7],inactive
same,outcome,[9],inactive
same,Potency,[18],inactive
same,Potency,[11],inactive
same,outcome,[12],inactive
same,Potency,[13],inactive
same,outcome,[14],inactive
same,Potency,[20],inactive
CCCCOC(=O)CCCCCCCC(=O)OCCCC,Potency,[2],inactive
same,Potency,[15],inactive
same,Potency,[16],inactive
same,Potency,[3],inactive
same,Potency,[17],inactive
same,Potency,[5],inactive
same,outcome,[6],inactive
same,Potency,[7],inactive
same,outcome,[8],inactive
same,outcome,[9],inactive
same,outcome,[10],inactive
same,Potency,[18],inactive
same,Potency,[11],inactive
same,outcome,[12],inactive
same,Potency,[13],inactive
same,outcome,[14],inactive
O=C(OCCc1ccccc1)c1ccccc1,Potency,[1],inactive
same,Potency,[15],inactive
same,Potency,[16],inactive
same,Potency,[3],inactive
same,Potency,[17],inactive
same,Potency,[5],inactive
same,outcome,[6],inactive
same,Potency,[7],inactive
same,outcome,[8],inactive
same,outcome,[9],inactive
same,outcome,[10],inactive
same,Potency,[18],inactive
same,Potency,[11],inactive
same,outcome,[12],inactive
same,Potency,[13],inactive
same,Potency,[19],inactive

# Source: PubChem BioAssay (Tox21)
